Experimental findings from PubChem BioAssay (NCI) are described below.

The panel holds about 83,000 compounds, 20% with a hit somewhere; the sample as a whole holds those more often.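 Assay: single dose, 48 h. Readout: percent growth (0 = no net growth; negative = cell death). Active: <10.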 Values without a mark were called inactive. Activity calls are given as the source filed them.

The assay relates to NCI-H226 lung. The experiment in a line: NCI-60 one-dose screen, 48 h (100 = growth as untreated, 0 = no growth, -100 = all killed). Conditions: 10 µM unless noted.
`Cc1ccc(/C=C/C(=O)c2ccc(F)cc2)s1`: the growth is 85.1%.
Regarding `O=C1Nc2ccc(Cl)cc2/C1=C/c1cccs1`, the growth was 88.7%.
For `N=C1c2nc3n(c2C(=O)c2nc4n(c21)CCCCC4)CCCCC3` the value was 98.3%; for `O=C(c1ccccc1)c1ccc(Oc2ccc([N+](=O)[O-])cc2[N+](=O)[O-])cc1`, 48.4%; for `CC[C@H]1CN2CCc3cc(OC)c(OC)cc3C2C[C@@H]1CC1NCCc2cc(OC)c(OC)cc21` (some centres undefined), -25.4% (active).
To `O=C(/C=C/c1cccc(O)c1)c1cccc(-n2cc(-c3ccccc3)[nH]c2=O)c1` belongs 3.79% (active).
With `CCOC(=O)Nc1cc(-c2ccc(C)c(NS(C)(=O)=O)c2)nn2c(C)nnc12`, the growth was 35%.
Regarding `C1CCC(C(CC2CCCCN2)C2CCCCC2)CC1` (centres undefined), the growth is 28%.
To `C[C@H]1c2cccc(O)c2C(O)=C2C(=O)[C@]3(O)C(O)=C(C(N)=O)C(=O)[C@@H](N(C)C)[C@@H]3[C@@H](O)[C@@H]21` belongs 69.2%.
To `COc1ccc(C(=O)COc2cccc(/C=C3\COc4ccc5ccccc5c4C3=O)c2)cc1` belongs 72.7%; to `CN1CCC[C@@H]1CCO[C@](C)(c1ccccc1)c1ccc(Cl)cc1`, 75.5%.
For the compound `C=CCNC(=O)/C(=C/c1cccc([N+](=O)[O-])c1)NC(=O)c1ccccc1`, the growth was 90.5%.
With `CCc1ccc(-c2nc(SCC(=O)NC3CCCCC3)n[nH]2)cc1`, the growth was 67.8%.
For `Cc1cc2ccccn2c1C(=O)c1ccc(C(=O)c2ccccc2)cc1` the value was 86.9%.
